# Inconclusive results are not listed. Values without a mark were called inactive. For part of these data: Results with a measured potency or affinity are listed apart. Calls of active or inactive are those of the source. Unless noted, no rule for the calls is given here.
# Test: not given
# Settings: Ebola virus entry assay, blue channel (ratio component)
row,Compound,outcome
1,COC(=O)c1nc(Cl)c(Cl)nc1N,inactive
2,Cc1cc(C)c(/C=C2\C(=O)Nc3ccccc32)[nH]1,inactive
3,O=C(CCCN1CCN(c2ccccn2)CC1)c1ccc(F)cc1,inactive
4,CC1(C)O[C@@H]2C[C@H]3[C@@H]4C[C@H](F)C5=CC(=O)C=C[C@]5(C)[C@H]4[C@@H](O)C[C@]3(C)[C@]2(C(=O)CO)O1,inactive
5,CCn1c(=O)c2c(nc(C=Cc3ccc(OC)c(OC)c3)n2C)n(CC)c1=O,inactive
6,COc1cc2c(cc1OC)C(C(C(=O)N(CCc1ccc(OC)c(OC)c1OC)CCc1ccc(OC)c(OC)c1OC)c1ccccc1)=NCC2 (stereo not given),inactive
7,O=Cc1ccccc1C=O,inactive
8,O=C(Cn1ccnc1[N+](=O)[O-])NCCO,inactive
9,CCCC(=O)O[C@]1(C(=O)CC)CC[C@H]2[C@@H]3CCC4=CC(=O)CC[C@]4(C)[C@H]3[C@@H](O)C[C@@]21C,inactive
10,CN1Cc2c(N)cccc2C(c2ccccc2)C1 (stereo not given),inactive
11,C#C[C@]1(O)C=C[C@H]2[C@@H]3CCC4=CC(=O)CC[C@@H]4[C@H]3CC[C@@]21CC,inactive
12,COC(=O)Nc1nc2ccc(Sc3ccccc3)cc2[nH]1,inactive
13,c1ccc(CNCCNCc2ccccc2)cc1,inactive
14,CC(=O)OCC(=O)[C@@]12N=C(C)O[C@@H]1C[C@H]1[C@@H]3CCC4=CC(=O)C=C[C@]4(C)[C@H]3[C@@H](O)C[C@@]12C,inactive
15,O=C(Nc1ccc([N+](=O)[O-])cc1)Nc1ccc([N+](=O)[O-])cc1,inactive
16,CC[C@H]1C[C@H]2[C@@H]3CCC4=CC(=O)CC[C@@H]4[C@H]3CC[C@]2(C)[C@H]1O,inactive
17,C[C@]12CC[C@H]3[C@@H](CCC4=CC(=O)CC[C@@]43C)[C@@H]1CC[C@@H]2C(=O)CO,inactive
18,CC#C[C@]1(O)CC[C@H]2[C@@H]3C[C@H](C)C4=CC(=O)CC[C@]4(C)[C@H]3CC[C@@]21C,inactive

row,Compound,outcome
1,C[C@]12CCC(=O)C=C1CC[C@@H]1[C@@H]2CC[C@@]2(C)[C@H]1CC[C@]2(O)C(=O)CO,inactive
2,CC(=O)OCC(=O)[C@@]1(O)CC[C@H]2[C@@H]3CCC4=CC(=O)C=C[C@]4(C)[C@H]3[C@@H](O)C[C@@]21C,inactive
3,CCOC(=O)OC(C)OC(=O)[C@@H]1N2C(=O)[C@@H](NC(=O)[C@H](N)c3ccccc3)[C@H]2SC1(C)C (stereo not given in full),inactive
4,CCC(=O)O[C@]1(C(=O)COC)[C@@H](C)C[C@H]2[C@@H]3CCC4=CC(=O)C=C[C@]4(C)C3(F)[C@@H](O)C[C@@]21C (stereo not given in full),inactive
5,CCCCC/C=C\C/C=C\CCCCCCCC(=O)NC(C)c1ccccc1 (stereo not given),inactive
6,COP(=S)(OC)Oc1ccc(S(N)(=O)=O)cc1,inactive
7,CCOP(=S)(OCC)O/N=C(\C#N)c1ccccc1,inactive
8,CCN(CC)C(=O)Nc1ccc(OCC(O)CNC(C)(C)C)c(C(C)=O)c1 (stereo not given),inactive
9,c1cnc(N2CCN(Cc3ccc4c(c3)OCO4)CC2)nc1,inactive
10,CCOC(=O)OCC/C(SC(=O)OCC)=C(\C)N(C=O)Cc1cnc(C)nc1N,inactive
11,C[C@@H]1C[C@H]2[C@@H]3CCC4=CC(=O)C=C[C@]4(C)[C@@]3(F)[C@@H](O)C[C@]2(C)[C@@]1(O)C(=O)COC(=O)c1ccncc1,inactive
12,O=C(NCC1CN(c2ccc(N3CCOCC3=O)cc2)C(=O)O1)c1ccc(Cl)s1 (stereo not given),inactive
13,C=C1C(=C/C=C2\CCC[C@]3(C)[C@@H]([C@H](C)/C=C/[C@@H](O)C4CC4)CC[C@@H]23)C[C@@H](O)C[C@@H]1O,inactive
14,CCCCCOc1ccccc1/C(=C\SC)n1ccnc1,inactive
15,C[C@@H]1CC[C@H]2[C@@H](C)C(=O)O[C@@H]3O[C@@]4(C)CC[C@@H]1[C@]32OO4,inactive
16,O=C1OC2(c3ccc(O)cc3Oc3cc(O)ccc32)c2ccccc21,inactive
17,Cc1nc2ccccc2c(=O)n1-c1ccccc1Cl,inactive

# Test: qHTS assay for measurement of the activity of small molecule inhibitors on Zika virus induced Caspase-3 activity in human iPSC derived neural progenitor cells (hNPCs) (AID 1224857; active = well fitted inhibition curve with a large enough effect; also: % of control where 0% means no effect; nearly all actives have a fitted effect of over 65% in size)
# Settings: hNPCs ZIKV-induced caspase-3/7, Caspase-Glo luminescence, 6 h; series mostly up to 45.7 µM; activity change, negative = inhibition: at the top concentration
# Summary of the method: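 Values are percent inhibition of virus-induced caspase-3/7 signal, scaled between uninfected cells and ZIKV-infected cells. Infection used 2 FFU/cell for 6 h after 1 h compound exposure.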
row,Compound,"activity change, negative = inhibition [%]"
1,Cc1ccc([N+](=O)[O-])[c]2c1[O][Hg]2,-135
2,C[C@]12Cc3nonc3C[C@@H]1CC[C@@H]1[C@@H]2CC[C@@]2(C)[C@H]1CC[C@]2(C)O,53.8
3,C#C[C@]1(O)CC[C@H]2[C@@H]3CCC4=CC(=O)CCC4=C3C=C[C@@]21CC,-2.48
4,C#C[C@]1(O)C=C[C@H]2[C@@H]3CCC4=CC(=O)CC[C@@H]4[C@H]3CC[C@@]21CC,6.64
5,CC[C@H]1C[C@H]2[C@@H]3CCC4=CC(=O)CC[C@@H]4[C@H]3CC[C@]2(C)[C@H]1O,-0.402
6,CC#C[C@]1(O)CC[C@H]2[C@@H]3C[C@H](C)C4=CC(=O)CC[C@]4(C)[C@H]3CC[C@@]21C,44.1
7,COP(=S)(OC)Oc1ccc(S(N)(=O)=O)cc1,7.6
8,CCOP(=S)(OCC)O/N=C(\C#N)c1ccccc1,5.08
9,CC(C(O)c1ccccc1)N(C)C/C=C/c1ccccc1 (stereo not given),-10.7
10,C[C@@H]1CC[C@H]2[C@@H](C)C(=O)O[C@@H]3O[C@@]4(C)CC[C@@H]1[C@]32OO4,23.7
